According to PubChem BioAssay (NCI):
Values joined by “and” are separate entries in the source; they are usually repeats but may differ in a detail not shown here. Identical values can stand only once. Compounds without any hit were thinned out: in the full panel of roughly 83,000, 20% have a hit.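 Values shown are percent growth following 48 h exposure of cells in 96-well plates to a single concentration of compound; below 10 was considered active.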 Active and inactive are the calls of the source.

What follows are compounds tested on LOX IMVI melanoma (assay: NCI-60 one-dose screen, 48 h (100 = growth as untreated, 0 = no growth, -100 = all killed)). Settings: 10 µM.
Experimental: Growth inhibition of the LOX IMVI human tumor cell line is measured as a screen for anti-cancer activity. Cells are grown in 96 well plates and exposed to the test compound for 48 hours. Compounds are tested at a single concentration, which is 10^-5 M for most compounds. The reported endpoint is percent growth (GI% or GIPRCNT), where numbers from 0 - 100% represent growth inhibition, and numbers from -100% - 0 represent cell death. For example, a value of 40 represents 60% growth inhibition. A value of 0 means no net growth occurred over the course of the experiment. A value of -40 indicates 40% of cells at the beginning of the experiment died by the end of the experiment. A value of -100 means all cells are dead at the end of the experiment.
NCI-60 Human Tumor Cell Lines Screen was performed using the standard one-dose NCI protocol, which is described in more detail at https://dtp.cancer.gov/discovery_development/nci-60/default.htm.
Compounds with GIPRCNT values below 10 were considered active. Activity score was based on GIPRCNT using the following formula: […]
Score is 0 for GIPRCNT values of 100 or above, 50 for GIPRCNT values of 0, and 100 for GIPRCNT values of -100.
In the case of O=C(Nc1c(Cl)cccc1Cl)Oc1cccc2cccnc12, the growth is reported as 33.1% (inactive). With O=C(O)c1c(Cl)c(Cl)c(Cl)c(Cl)c1-c1c2cc(I)c(=O)c(I)c-2oc2c(I)c(O)c(I)cc12 the growth was 98.6% (inactive) and 92% (inactive) and 87.7% (inactive).

Same assay, conditions: 10 µM unless noted
In the case of C=C(Cl)C(=NC(C)(C)C)Nc1ccccc1C, the growth is reported as 81.1% (inactive). CCCCCCCCCCCCCCCCOP(=O)([O-])OCC[N+](C)(C)C was tested, and the growth was 27.8% (inactive). O=C(/C=C\c1ccccc1)N1c2ccccc2CC1c1c[nH]c2ccccc12 (stereo not given) was tested, and the growth was 67.9% (inactive). In the case of CCCCCCCCCCCCCCCCCCOP(=O)([O-])OC1CC[N+](C)(C)CC1, the growth is reported as 11.4% (inactive) and -3.66% (active). In the case of CC1OC2CC(=O)OC2C2=C1C(=O)c1c(O)cccc1C2=O (stereo not given), the growth is reported as -91.6% (active). In the case of O=C1NC(=O)/C(=C/C=C/c2ccccc2)S1, the growth is reported as 15.8% (inactive). For Nc1ncnc2c1ncn2C1OC(CO)C(O)C1O (stereo not given), the growth was 106% (inactive) and 57.2% (inactive) and 94.6% (inactive). O=C(Oc1cccc2cccnc12)c1ccccc1 was tested, and the growth was 70% (inactive) and 100% (inactive). In the case of CCC(CC)COC(=O)c1ccc(O)c(O)c1, the growth is reported as 69.2% (inactive). For CCC1OC(OC)C=CC1=O (stereo not given), the growth was 103% (inactive). For CCOc1ccc(-c2nc3ccc(-c4nc5ccc(N6CCN(C)CC6)cc5[nH]4)cc3[nH]2)cc1, the growth was -88% (active). CC1=CC(O)C2CC1C2(C)C (stereo not given) was tested, and the growth was 98% (inactive) and 105% (inactive). With Cn1c2ccccc2c2nnc(N/N=C/c3ccccn3)nc21 the growth was 1.32% (active). Cc1cc(N)c2ccccc2[n+]1CCCCCCCCCC[n+]1c(C)cc(N)c2ccccc21 was tested, and the growth was -73% (active) and 37.4% (inactive). With Nc1ccc(SSc2ccc(N)cc2)cc1 the growth was 79.6% (inactive). In the case of N#Cc1ccc([N+](=O)[O-])o1, the growth is reported as 108% (inactive). For O=C(Nc1cccc(Br)c1)Oc1ccc(Cl)c2cccnc12, the growth was 4.16% [100 µM] (active). With O=C(Nc1ccc(F)cc1)ON=C1CCCCC1 the growth was 88.2% [100 µM] (inactive). For O=C(Nc1ccccc1)Oc1c(Cl)c(Cl)c(Cl)c(Cl)c1Cl, the growth was 99% (inactive) and 93.1% (inactive). CCCCCC(CCCCC)C(=O)O was tested, and the growth was 110% (inactive). S=C(NCCNC(=S)[S][Sn]([c]1ccccc1)([c]1ccccc1)[c]1ccccc1)[S][Sn]([c]1ccccc1)([c]1ccccc1)[c]1ccccc1 was tested, and the growth was -86.5% (active). For Cc1c2ccccc2c(C)c2c1ccc1ccccc12, the growth was 64.3% (inactive). For CN(C)c1ccc(/C=N/N=C(\C#N)[S][Sn]([Cl])([c]2ccccc2)[c]2ccccc2)cc1, the growth was -92.8% (active). Oc1c(Br)c(Br)c(O)c(Br)c1Br was tested, and the growth was 90.9% (inactive). In the case of Cc1ccc2c(ccc3c[n+]4c5ccccc5ccc4n32)c1, the growth is reported as 22.5% (inactive). In the case of O=C1c2ccccc2C(=O)c2sc(Nc3cccc(Cl)c3)nc21, the growth is reported as -69.1% (active). For NC(=S)N/N=C\c1nccc2c(C(F)(F)C(F)(F)C(F)(F)F)cccc12, the growth was 4.13% (active). With COC(=O)c1nc(=S)[nH]c(C(=O)OC)c1C(=O)c1ccccn1 the growth was 10.2% (inactive). With CN(C)CCOc1ccc2c(c1)C(=O)/C(=C\c1ncc([N+](=O)[O-])n1C)C2 the growth was -41.9% (active). For CCC(CCCN(CC)CCc1ccccc1)OC(=O)c1cc(OC)c(OC)c(OC)c1 (stereo not given), the growth was 80.9% (inactive). Cc1ccnc(NC(c2ccccc2)c2ccc3cccnc3c2O)c1 (stereo not given) was tested, and the growth was 28.1% (inactive). With COC(=O)[C@@]12OC[C@]34[C@H]([C@@H](O)[C@@H]1O)[C@@]1(C)[C@H](O)C(=O)C=C(C)[C@@H]1C[C@H]3OC(=O)C(OC(C)=O)[C@@H]24 (stereo not given in full) the growth was -84.1% (active). O=C(O)C1C2CC3C(OC(=O)C31)C2Br (stereo not given) was tested, and the growth was 101% (inactive) and 95.2% (inactive). N#CSCC(=O)c1ccc(Cl)cc1 was tested, and the growth was 12.3% (inactive). In the case of CCC(=O)Sc1ccccc1C(=O)Nc1ccc(Cl)cc1, the growth is reported as 42.2% (inactive). For CCCCCCCCCCCCCCCCN(CC)CC, the growth was -100% (active).

Same assay, conditions: 100 µM
For O=C(Nc1c(Cl)cccc1Cl)Oc1cccc2cccnc12, the growth was 7.87% (active). In the case of O=C(O)c1c(Cl)c(Cl)c(Cl)c(Cl)c1-c1c2cc(I)c(=O)c(I)c-2oc2c(I)c(O)c(I)cc12, the growth is reported as -76.1% (active).
